Results as given in paper PMC5540273 (PLoS ONE, 2017).

Legend:
Settings in all cases: concentration: 1 μM, replicates: in singlicate; n = 1
[1] = test system: LTK
[2] = test system: LYN
[3] = test system: T1, LZK
T1 construct: gene MAP3K13

[4] = test system: MAK
[5] = test system: MAP3K15
[6] = test system: MAP3K1
[7] = test system: MAP3K2
[8] = test system: MAP3K3
[9] = test system: MAP3K4
[10] = test system: MAP4K2
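Also: KINOMEscan kinase panel screen.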

Structure (SMILES) | %Inh [1] | %Inh [2] | %Inh [3] | %Inh [4] | %Inh [5] | %Inh [6] | %Inh [7] | %Inh [8] | %Inh [9] | %Inh [10]
COc1cc2c(cc1OCCN1CCN(C)CC1)ncc1c3ccc(C#N)cc3[nH]c21 | 0% | 19% | 11% | 21% | 61% | 0% | 0% | 0% | 0% | 54%
Cc1c(Cn2c(C)nn3c(=O)cc(N4CCOC(C)C4)nc23)cccc1C(F)(F)F (stereo not drawn) [GSK2344444] | 0% | 0% | 0% | 15% | 10% | 16% | 9% | 0% | 0% | 0%
O=C(NCCCN1CCOCC1)c1cccc(Nc2nccc(Nc3ccc(Oc4ccccc4)cc3)n2)c1 [GW663929] | 0% | 72% | 28% | 36% | 0% | 0% | 0% | 0% | 0% | 13%
NS(=O)(=O)CCc1cccc(Nc2nccc(-c3c(-c4cccc(NC(=O)c5c(F)cccc5F)c4)nn4ccccc34)n2)c1 [GSK336735] | 39% | 97.8% | 0% | 22% | 5% | 13% | 88% | 79% | 76% | 0%
Cc1cccc(-c2nc(-c3ccc(S(C)(=O)=O)cc3)sc2-c2ccncc2)c1 | 0% | 14% | 8% | 17% | 9% | 12% | 10% | 9% | 0% | 0%
CC(C)(C)n1cnc2c(N)ncnc21 [SKF-97359] | 0% | 0% | 15% | 0% | 0% | 0% | 0% | 0% | 0% | 0%
CCc1ccnc(/C=C/c2n[nH]c3cc(Sc4ccccc4C(=O)NC)ccc23)c1 | 6% | 23% | 17% | 20% | 0% | 12% | 17% | 6% | 4% | 9%
O=C1Cc2cc(Nc3nc(NCc4cccc(S(=O)(=O)C(F)(F)F)c4)ncc3C(F)(F)F)ccc2N1 | 6% | 0% | 25% | 15% | 21% | 2% | 12% | 0% | 6% | 0%
Cc1cccc(-c2nc(Nc3ccc4ncsc4c3)c3ccccc3n2)n1 [GW867588] | 7% | 0% | 7% | 0% | 0% | 0% | 8% | 6% | 0% | 0%
COc1cc2ncn(-c3cc(OCc4sccc4Cl)c(C(N)=O)s3)c2cc1OC [GSK448459] | 0% | 0% | 0% | 7% | 0% | 88% | 10% | 0% | 0% | 20%
COc1ccc(S(=O)(=O)NC2CCN(c3cc(C)nc(Nc4cccc(C#N)c4)n3)CC2)cc1.O=C(O)C(F)(F)F [GSK1653539] | 0% | 0% | 26% | 19% | 0% | 3% | 0% | 0% | 24% | 0%
Fc1ccc(-c2ncn(CCCN3CCOCC3)c2-c2cccnc2)cc1 [SB-211743] | 18% | 0% | 0% | 15% | 0% | 7% | 28% | 0% | 0% | 0%
Cn1cc(-c2ccc3c(c2)CCN3C(=O)Cc2ccccc2Cl)c2c(N)ncnc21 [GSK2608885] | 55% | 99.2% | 0% | 16% | 0% | 7% | 91.1% | 82% | 86% | 10%
CN1c2ccc(NCc3ccc(F)cc3)cc2-c2c(cnn2C)S1(=O)=O | 0% | 0% | 0% | 0% | 0% | 0% | 0% | 5% | 11% | 0%
CC(C)Oc1ccc2c(-c3ccnc(Nc4ccc(N5CCN(C)CC5)cc4)n3)cnn2n1 [GW696155] | 0% | 34% | 10% | 0% | 11% | 39% | 83% | 67% | 74% | 28%
O=C(Nc1n[nH]c2cc(-c3cccc(F)c3)ccc12)C1CC1 [SB-735464] | 0% | 9% | 2% | 3% | 48% | 22% | 5% | 10% | 24% | 6%
CN1c2ccc(CNc3ccc(F)cc3)cc2-c2c(cnn2C)S1(=O)=O | 0% | 3% | 0% | 3% | 0% | 0% | 11% | 25% | 12% | 0%

Structure (SMILES) | %Inh [1] | %Inh [2] | %Inh [3] | %Inh [4] | %Inh [5] | %Inh [6] | %Inh [7] | %Inh [8] | %Inh [9] | %Inh [10]
Cc1cn2c(=O)cc(N3CCOCC3)nc2n1Cc1cccc(Cl)c1Cl [GSK2334006] | 7% | 4% | 0% | 9% | 2% | 18% | 6% | 0% | 0% | 0%
NS(=O)(=O)c1cccc(-c2ccc3ncc(N4CCOCC4)nc3c2)c1 [GSK1535721] | 8% | 0% | 23% | 8% | 0% | 0% | 0% | 0% | 0% | 4%
O=C(NCCNc1ccnc(Nc2ccc(F)cc2)n1)Nc1ccccc1F [GSK1379880] | 0% | 0% | 0% | 0% | 14% | 0% | 0% | 0% | 29% | 0%
COc1cc(Nc2nccc(N3CCC(NC(=O)c4cccc(NC(C)=O)c4)C3)n2)cc(OC)c1OC (stereo not drawn) [GSK1379754] | 20% | 1% | 0% | 18% | 0% | 0% | 10% | 0% | 14% | 0%
Cn1ccc2ncnc(Oc3ccc(NC(=O)Nc4ccncc4)c(Cl)c3)c21 | 0% | 0% | 0% | 10% | 0% | 0% | 0% | 0% | 0% | 0%
CSc1ccc(-c2cc3ncnc(SCC(=O)O)c3s2)cc1 | 17% | 0% | 0% | 29% | 0% | 0% | 0% | 0% | 10% | 0%
Cc1nnc(-c2ccc(C)c(-c3ccc(C(=O)Nc4ccc(NS(C)(=O)=O)cc4)cc3)c2)o1 [GW702865] | 3% | 25% | 21% | 35% | 0% | 0% | 0% | 0% | 19% | 0%
O=C(NCCNc1ccnc(Nc2ccc(F)cc2)n1)c1cc2ccccc2s1 [GSK1379874] | 0% | 0% | 0% | 23% | 0% | 0% | 0% | 0% | 0% | 0%
CCCCCc1nc2c(N)ncnc2n1CCCCC [SKF-97255] | 6% | 0% | 0% | 0% | 0% | 18% | 29% | 0% | 10% | 0%
c1ccc(-c2n[nH]cc2-c2ccnc3ccccc23)nc1 [GW271431] | 13% | 0% | 0% | 17% | 0% | 16% | 11% | 0% | 4% | 0%
N#Cc1c(N2CCOCC2)sc(-c2ccn[nH]2)c1-c1ccc(Cl)cc1 | 17% | 0% | 20% | 12% | 45% | 5% | 0% | 30% | 2% | 0%
Cc1cccc(Cn2ccn3c(=O)cc(N4CCOCC4)nc23)c1 [GSK2297542] | 0% | 0% | 0% | 32% | 0% | 8% | 8% | 0% | 0% | 0%
Cc1nnc(-c2ccc3occ(-c4ccc(C(C)O)cc4)c3c2)o1 (stereo not drawn) | 0% | 18% | 0% | 0% | 0% | 10% | 3% | 19% | 9% | 20%
Cc1c2ccc(N(C)c3ccnc(Nc4cccc(S(N)(=O)=O)c4)n3)cc2nn1Cc1ccccc1.Cl.Cl [GW787226] | 45% | 84% | 0% | 0% | 0% | 0% | 31% | 0% | 22% | 0%
CNc1ncnc2[nH]ncc12 [SKF-18355] | 0% | 0% | 27% | 2% | 0% | 2% | 14% | 0% | 0% | 0%
COc1cc2c(cc1OC[C@@H](O)CO)ncc1c3ccc(C#N)cc3[nH]c21 | 0% | 0% | 8% | 0% | 42% | 0% | 0% | 6% | 0% | 17%
